# According to ChEMBL document CHEMBL3433997, “St. Jude Leishmania screening dataset” (2016):
# Assays:
# Assay type in all cases: functional
# [1] = biological target: Solute carrier family 2, facilitated glucose transporter member 1 (Homo sapiens) (UniProt P11166); assay: ST_JUDE_LEISH: Cytotoxicity at 2uM final concentration against transgenic Leishmania Mexicana promastigotes LmGLUT1 that are glucose transport deficient and complemented with the human glucose transporter GLUT1. Activity is measured by DNA content using SYBR green in vitro
# [2] = biological target: Hexose transporter 1 (Plasmodium falciparum) (UniProt O97467); assay: ST_JUDE_LEISH: Cytotoxicity at 2uM final concentration against transgenic Leishmania Mexicana promastigotes LmPfHT that are glucose transport deficient and complemented with the Plasmodium falciparum hexose transporter. Activity is measured by DNA content using SYBR green in vitro
# [3] = biological target: Glucose transporter (Leishmania mexicana) (UniProt O61059); assay: ST_JUDE_LEISH: Cytotoxicity at 2uM final concentration against transgenic Leishmania Mexicana promastigotes LmGT2 that are glucose transport deficient and complemented with the L. Mexicana glucose transporter 2. Activity is measured by DNA content using SYBR green in vitro
# Sequence of Solute carrier family 2, facilitated glucose transporter member 1 (Homo sapiens) (P11166 whole entry): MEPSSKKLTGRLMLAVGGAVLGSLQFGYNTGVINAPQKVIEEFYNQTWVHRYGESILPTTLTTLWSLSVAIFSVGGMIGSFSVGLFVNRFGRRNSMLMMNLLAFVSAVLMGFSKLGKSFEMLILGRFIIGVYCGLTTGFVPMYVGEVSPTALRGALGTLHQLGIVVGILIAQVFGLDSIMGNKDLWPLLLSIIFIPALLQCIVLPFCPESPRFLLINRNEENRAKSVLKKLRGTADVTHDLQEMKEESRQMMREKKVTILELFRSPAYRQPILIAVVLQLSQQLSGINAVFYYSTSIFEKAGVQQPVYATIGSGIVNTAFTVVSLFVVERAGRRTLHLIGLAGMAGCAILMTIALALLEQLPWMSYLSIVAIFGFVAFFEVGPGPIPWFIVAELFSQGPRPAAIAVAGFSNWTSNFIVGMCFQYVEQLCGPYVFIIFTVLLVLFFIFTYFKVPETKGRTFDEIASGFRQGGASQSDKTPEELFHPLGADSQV
Structure (SMILES),inhibition [1],inhibition [2],inhibition [3]
O=C(Cc1cccc(Cl)c1)Nc1cccc(-c2c[nH]c3nc(Nc4ccccc4)ncc23)c1,3.42%,-0.54%,0.7%
O=C(/C=C/c1ccccc1F)NC1CCC(CCN2CCc3ccc(-c4cccnc4)cc3CC2)CC1 (stereo unspecified),15.8%,15.8%,20.1%
CCC(=O)Nc1ccc(Nc2nc(C)cc(N3CCCC3)n2)cc1,3.46%,12.4%,2.39%
Fc1ccc2[nH]c(-c3cccc(-c4ccc(CN5CCN(CCN6CCOCC6)CC5)cc4)c3)nc2c1,1.26%,1.68%,1.79%
COC(=O)c1cccc(CNCc2ccc(-c3ccc(-c4nc5cc(F)ccc5[nH]4)cc3)cc2)c1,13%,6.26%,4.98%
CN(Cc1ccc(-c2ccc(C(F)(F)F)cc2)cc1)C(=O)Cn1c(CCc2cccc(F)c2F)cc(=O)c2ccc(OCCCN3CCCCC3)cc21,1.01%,0.66%,-0.5%
COc1ccc(-c2nc(NC(=O)CSc3ccccc3)sc2C)cc1,9.07%,4.4%,6.37%
Cc1ccccc1C1CCN(C2CCC(NC(=O)/C=C/c3c(F)ccc(F)c3F)CC2)CC1 (stereo unspecified),2.52%,2.75%,2.13%
COc1ccc(CNCc2ccc(F)cc2)cc1-c1ccc(S(=O)(=O)NCCN2CCCC2)s1,2.3%,3.11%,5.96%
COc1ccc(CNc2ccnc(-n3cnc4cc(C)c(C)cc43)n2)cc1Cl,4.37%,3.69%,2.53%
O=C(Nc1cccc(C(F)(F)F)c1)c1cccc2nc(C(F)(F)F)[nH]c12,19.4%,24.2%,15%
CCOC(=O)c1ccc(N2CCN(c3cc(Cl)ccc3C)CC2)c(NC(=O)Nc2ccc(Cl)c(Cl)c2)c1,-3.21%,-3.18%,-0.61%
Cc1cccc2nc(-c3ccc(-c4cccc(NC(=O)CCc5c[nH]cn5)c4)cc3)[nH]c12,0.1%,1.46%,2.35%
O=S(=O)(NC1CCN(c2ccnc3ccccc23)C1)c1ccc(OC(F)(F)F)cc1 (stereo unspecified),2.25%,-0.51%,2.41%
O=C(CCC1CCCC1)N(Cc1ccc(-c2ccc(CNCCc3ccccc3)cc2)cc1)C1CCCNC1 (stereo unspecified),-0.19%,1.6%,0.14%
O=C(Cc1ccc(Nc2nccc(Nc3cccc4[nH]ncc34)n2)cc1)Nc1ccc(C(F)(F)F)cc1,5.9%,6.7%,4.78%
COc1ccc(CNCc2cccc(-c3ccc(-c4nc5ccccc5[nH]4)cc3)c2)cc1,3.35%,1.89%,3.52%
CCC(=O)NC(c1ccco1)c1cc(Cl)c2cccnc2c1O (stereo unspecified),12.9%,12.3%,10.7%
CC(C)NCc1ccc(OCc2cccc(COc3ccc(CNC(C)C)cc3I)c2)c(I)c1,112%,109%,113%
Cc1ccc2c(Cl)c(C(=O)N3CC(C)OC(C)C3)sc2c1 (stereo unspecified),0.22%,1.09%,3.43%
COC(=O)c1cc(C(O)CNC(C)CCc2cccc(F)c2)ccc1O (stereo unspecified),2.72%,2.7%,2.89%
O=C(Nc1cccc2ccccc12)N1CCc2cc3nccc(N4CCN5CCC[C@H]5C4)c3cc21,5.08%,2.82%,4.23%
CCCCN(CCCC)Cc1cc(N(C)c2ccc([N+](=O)[O-])cn2)ccc1O,2.39%,-0.26%,1.69%
CCCCCC(C)C(C)c1cc(O)c2c(c1)OC(C)(C)CC2=Cc1ccncc1 (stereo unspecified),12.6%,11.5%,10.7%

Structure (SMILES),inhibition [1],inhibition [2],inhibition [3]
S=C(Nc1cccc(Cl)c1)NC1CCN(c2ccnc3cc(Cl)ccc23)C1 (stereo unspecified),13.2%,9.65%,9.07%
Cc1ccc2nc(C)cc(N/N=C/c3ccc([N+](=O)[O-])o3)c2c1,14.9%,12.8%,9.98%
CCn1c(-c2nonc2N)nc2c(-c3cccc(NC(=O)Nc4ccc(C(F)(F)F)cc4)c3)ncc(OCCCN)c21,2.98%,2.48%,3.54%
CCc1ccc(O)c(-c2cc(C(=O)Nc3cccnc3)[nH]n2)c1,1.69%,0.53%,2.29%
CCCNCc1ccc(-c2ccc(CN(Cc3cnc(C)cn3)C(=O)c3nn(-c4ccccc4)nc3C)cc2)nc1,2.69%,0.9%,-6.47%
COc1cc(Nc2ccnc3cc(-c4ccncc4)ccc23)cc(OC)c1OC,11.4%,20.7%,9.21%
N#Cc1cccc(NC(=O)Nc2ccc(-c3ccc(-c4nc5cc(C(F)(F)F)ccc5[nH]4)cc3)cc2)c1,3.68%,1.32%,4.14%
CC(=O)c1ccc2nc[nH]c(=O)c2c1,99.2%,96.3%,91.6%
CC[C@H](C)CNC(=O)c1ccnc(-c2ccc(CNCCCc3ccccc3)cc2)c1,1.95%,1.1%,-0.91%
CCC(C)Oc1ccc2nc(N)nc(N)c2c1Cl (stereo unspecified),41.2%,55.9%,30%
Cc1cc(N)c2cc(NC(=O)c3cccc4ccccc34)ccc2n1,0.77%,1.19%,0%
CN1CCC(Oc2cc(CN3CC[C@H](NC(=O)c4ccc(Cl)c(Cl)c4)C3)ccc2I)C1 (stereo partly specified),-0.57%,0.84%,2.33%
O=C(Nc1ccc2c(c1)OCO2)c1cc(-c2cccnc2)cnc1NCc1ccc2c(c1)OCO2,0.99%,0.19%,2.1%
O=C(C=Cc1ccc(-c2ccccc2)cc1)N1CCC(CCN2CCC(c3c[nH]c4ccccc34)CC2)CC1,2.14%,9.22%,-1.2%
Nc1ccc(-c2nc3c(ccc4ccccc43)[nH]2)cc1,2.25%,1.85%,0.2%
CN(C)CCOc1cc(NC(=O)Nc2ccc(-c3ccncc3)c(C(F)(F)F)c2)ccc1Cl,9.9%,9.02%,9.08%
Cc1cc(=NN=Cc2ccccc2F)c2cccc(C)c2[nH]1,3.9%,5.38%,0.4%
O=C(/C=C/c1ccc(C(F)(F)F)cc1)NCCCCCN1CCCN(C(=O)Nc2ccc(Cl)c(C(F)(F)F)c2)CC1,-0.16%,0.4%,0.66%
Fc1ccc2[nH]c(-c3cccc(-c4ccc(CNCCN5CCNCC5)cc4)c3)nc2c1,-0.21%,-0.52%,-0.74%
c1cc(CNCc2ccc3c(c2)OCO3)cc(-c2cccc(CNc3ccc4ncccc4c3)c2)c1,0.81%,1.4%,-0.38%
Cc1ccc(/C=C/C(=O)NCCCCCN2CCN(C(=O)Nc3ccc(Cl)c(C(F)(F)F)c3)CC2)cc1,4.47%,-0.2%,0.88%
Cc1ncc([N+](=O)[O-])n1CCOC(=O)NC(NCC1COc2ccccc2O1)C(Cl)(Cl)Cl (stereo unspecified),2.63%,2.63%,2.19%
Cc1cccc2c3c([nH]c12)C1(CCN(CCc2ccccc2)CC1)NC(C(=O)NCc1ccccc1)C3 (stereo unspecified),4.58%,5.51%,0.71%
CC(C)C[C@H](NC(=O)c1cccc(F)c1)C(=O)N[C@H](/C=N/NC(=O)c1ccccc1)CCc1ccccc1,-1.39%,3.32%,0.18%

Structure (SMILES),inhibition [1],inhibition [2],inhibition [3]
CCN(CC)CCCC(C)Nc1ccnc2ccc(OC)cc12 (stereo unspecified),8.15%,8.91%,8.52%
COc1cc(-c2cc3cc(Cl)c(Cl)cc3[nH]2)ccc1C(=O)NC1CCN(Cc2ccccc2)CC1,4.58%,2.67%,3.54%
CC(C)NCc1ccc(-c2cccc(NC(=O)c3ccc(F)cc3)c2)cc1,6.57%,9.15%,6.89%
CCOC(=O)c1ccc(NC(=O)Nc2cccc(-c3cccc(-c4nc5cc(F)ccc5[nH]4)c3)c2)cc1,0.68%,2.75%,3.67%
CCNc1cc(C(=O)N[C@@H](Cc2ccccc2Cl)[C@H](O)CNC(C)CCCC(C)C)cc(N2CCCCS2(=O)=O)c1 (stereo partly specified),-2.6%,0.93%,-2.24%
COc1cccc(NC(=O)CSc2nc(-c3ccccc3Cl)ns2)c1,5.33%,4.86%,6.13%
Nc1ccc(-c2csc(Nc3ccncc3)n2)cc1,2.7%,1.93%,2.21%
Nc1nc(N)c2c(ccc3c2ccn3Cc2ccc(OCc3ccccc3)cc2)n1,2.4%,-1.46%,-0.6%
Cn1cnc(-c2ccc3c(c2)CCN(CCC2CCC(NC(=O)/C=C/c4ccc(F)cc4)CC2)CC3)c1 (stereo unspecified),54.7%,70.5%,60.9%
O=C(NCC1CCN(Cc2ccsc2)C1)c1cc(-c2cccc(C(F)(F)F)c2)cs1 (stereo unspecified),1.96%,0.91%,3.66%
c1ccc(CCNc2ncnc3c2[nH]c2ccccc23)cc1,3.67%,11.6%,3.69%
CCCOc1ccc(NC(=O)c2cccs2)cc1Cl,10%,8.57%,9.7%
Cc1ccccc1NC(=S)NC1CCN(CCCCCNC(=O)/C=C/c2ccc(Cl)c(Cl)c2)CC1,5.52%,4.69%,2.71%
COc1ccc(-c2cnc(N)nc2N)cc1Cl,1.93%,1.5%,2.06%
CS(=O)(=O)Cc1ccc(Nc2nccc(-c3c(-c4cccc(C(=O)Nc5c(F)cccc5F)c4)nn4ccccc34)n2)cc1,21.4%,10.2%,2.15%
Cc1noc(C)c1-c1ccc2c(Nc3ccc(Cl)cc3)c(C(N)=O)cnc2c1,24.3%,29.3%,12.9%
O=C(NCCCCCN1CCC(c2c[nH]c3ccccc23)CC1)c1ccc(-c2cccnc2)cc1,1.86%,0.85%,1.15%
Cc1nc2ccccn2c1C1(O)C(=O)Nc2c(Cl)cc(Cl)cc21 (stereo unspecified),5.72%,4.95%,2.71%
FC(F)(F)c1ccc2[nH]c(-c3ccc(-c4ccc(CN5CCN(c6cnccn6)CC5)cc4)s3)nc2c1,2.24%,1.86%,-2.19%
COc1cccc(-c2ccc(O)c(CNCCc3cccc(F)c3)c2)n1,-0.7%,3.14%,2%
Cc1cc(NCc2ccccc2)nc(NCc2ccccc2)n1,11.8%,5.78%,4.43%
NC(=O)c1cccc(C(=O)Nc2cccc(-c3ccc(-c4nc5cc(C(F)(F)F)ccc5[nH]4)cc3)c2)c1,0.31%,4.83%,2.53%
Cc1nc2nc(N)nc(N)c2c(C)c1Cc1ccc(Cl)cc1,33.4%,43.3%,28.7%
Cc1cc(C2CCN(CCCCNC(=O)c3ccc(NC(=O)c4ccc(Cl)cc4)cc3)CC2)c(C)cc1OCc1ccncc1,8.72%,7.09%,7.42%
